From the supplement of paper PMC7156485
± gives the standard deviation of the averaged measurements.

Tests used:
Conditions in all cases: concentration: 10 µM; 24 h
HCC1569 [1] = assay: cell number relative to DMSO (% of DMSO); higher = more cells (less growth inhibition / toxicity)
Method in brief: (§1)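 Cell number or H1.0 nuclear intensity appears as percent of the plate control, based on the median of replicates. Measurements came from HCC1569 and TDF cells exposed in triplicate to compounds at 10 µM for 24 h at 37 °C, then imaged in six fields per well at ×10. Positional effects were smoothed out of HCC1569 values.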

TDF [2] = assay: as above
Method in brief: as §1

TDF [3] = assay: H1.0 immunofluorescence intensity relative to DMSO (% of DMSO); higher = stronger H1.0 induction, active = 120 or more
Method in brief: as §1

HCC1569 [4] = assay: H1.0 immunofluorescence intensity relative to DMSO (% of DMSO); higher = stronger H1.0 induction, active = 140 or more
Method in brief: as §1
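Throughout, for H1.0 immunofluorescence intensity relative to DMSO: TDF is a line of transformed human dermal fibroblasts of mesenchymal origin.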
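Throughout, for cell number relative to DMSO: TDF denotes transformed human dermal fibroblasts of mesenchymal origin.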

Structure (SMILES)	cell number (HCC1569 [1])	cell number (TDF [2])	H1.0 immunofluorescence intensity (TDF [3])	H1.0 immunofluorescence intensity (HCC1569 [4])
CCC(CO)NC(=O)C1C=C2c3cccc4c3c(cn4C)CC2N(C)C1.O=C(O)C=CC(=O)O (configuration not stated) [Methysergide maleate]	101 ± 2.7	97.1 ± 7	100 (inactive)	97 (inactive)
CC(=O)[C@H]1CC[C@H]2[C@@H]3CC[C@H]4C[C@](C)(O)CC[C@]4(C)[C@H]3CC[C@]12C [(3alpha,5alpha)-3-hydroxy-3-methylpregnan-20-one]	105	93	101 (inactive)	111 (inactive)
COC(=O)CC(O)(CCC(C)(C)O)C(=O)OC1C(OC)=CC23CCCN2CCc2cc4c(cc2C13)OCO4 (configuration not stated) [Harringtonine]	56.5	29.9	107 (inactive)	90 (inactive)
CS(=O)CCCCN=C=S (configuration not stated) [1-isothiocyanato-4-(methylsulfinyl)butane]	99.7	94.9	93.7 (inactive)	89.6 (inactive)
CCCN1CC(CSC)CC2c3cccc4[nH]cc(c34)CC21.CS(=O)(=O)O (configuration not stated) [Pergolide mesylate]	95.8	102	93.3 (inactive)	112 (inactive)
C=CCN1CCC23CCCCC2C1Cc1ccc(O)cc13.O=C(O)C(O)C(O)C(=O)O (configuration not stated) [Levallorphan tartrate]	99.1	118	90.1 (inactive)	100 (inactive)
Cl.Cl.c1ccc(CCCN2CCN(CCOC(c3ccccc3)c3ccccc3)CC2)cc1	98.6	91.5	103 (inactive)	102 (inactive)
COc1ccc2c(c1)C13CCCCC1C(C2)NCC3.Cl (configuration not stated) [3-Methoxy-morphanin hydrochloride]	99.1	107	97.3 (inactive)	99.5 (inactive)
COc1ccc2c(c1)C13CCCCC1C(C2)N(C)CC3 (configuration not stated) [Dextromethorphan]	103	103	102 (inactive)	107 (inactive)
CC(C)C1CNC(C(=O)O)C1CC(=O)O (configuration not stated) [Dihydrokainic acid]	102	116	89.2 (inactive)	88.7 (inactive)
Cl.Cl.NNCc1cccc(O)c1 [3-Hydroxybenzylhydrazine dihydrochloride]	46.1	48.9	117 (inactive)	104 (inactive)
CCCCCC=CC=CC(CCCCCCCC(=O)O)OO (configuration not stated)	101	94	100 (inactive)	94.9 (inactive)
CC(N)Cc1cnc[nH]1.Cl.Cl (stereo not drawn) [Histamine, R(-)-alpha-methyl-, dihydrochloride]	97.4	102	95.5 (inactive)	93.1 (inactive)
CC(C)(C)C1(O)CC2OC(=O)CC23C(=O)OC2OC(=O)C(O)C231 (configuration not stated) [Bilobalide]	99.9	109	96.7 (inactive)	97.2 (inactive)
CCN1CC2(OC(=O)c3ccccc3NC(C)=O)CCC(OC)C34C1C(CC23)C1(O)CC(OC)C2CC4C1(O)C2OC (configuration not stated) [Lappaconitine]	107	103	100 (inactive)	94.3 (inactive)
Cc1c(C(=O)Nc2cccc(C(F)(F)F)c2)cc(-c2ccccc2)n1CCCN1CCOCC1	92.8	94.3	95 (inactive)	115 (inactive)
CN(C)C(=O)Oc1cc(OC(=O)N(C)C)cc(C(O)CNC(C)(C)C)c1 (configuration not stated) [Bambuterol]	101	112	93.5 (inactive)	106 (inactive)
Cl.NNC(N)=O [Semicarbazide hydrochloride]	102	111	89 (inactive)	108 (inactive)
Cc1o[nH]c(=O)c1CC(N)C(=O)O (racemic)	103	101	96.3 (inactive)	87.9 (inactive)
C[N+](C)(C)CC#CCOC(=O)Nc1cccc(Cl)c1.[Cl-]	103	99.2	94.4 (inactive)	87.7 (inactive)
CCCCCCCCCCCCCCC(Br)C(=O)O (configuration not stated) [2-bromohexadecanoic acid]	109	107	91.6 (inactive)	94.5 (inactive)
CCCCCCC1C(=O)OC(C)C(NC(=O)c2cccc(NC=O)c2O)C(=O)OC(C)C1OC(=O)CC(C)C (configuration not stated) [Antimycin A1]	73.6	66.5	113 (inactive)	136 (inactive)
CC(C)(O)C1C2OC(=O)C1C1(O)CC3OC34C(=O)OC2C14C (configuration not stated) [Picrotonin]	99.4	100	97.2 (inactive)	82.5 (inactive)
